Activity calls are given as the source filed them.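 How the source made its calls, unless noted: active means visually confirmed hit in the image check and inhibition above 20%; inconclusive means visually confirmed hit but inhibition not above 20%; inactive means no visual hit in the image check.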
Assays:
[1] = inhibitors of TNFa-induced NFkB p65 translocation, primary screen, imaging, HUVEC, MLSMR starter and 10KST1 sets (AID 438;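 active means inhibition above 20% together with a positive visual image hit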;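 further: compound added about 3h40 before a 20 min TNFalpha stimulation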;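 on inhibition: signal is the nuclear over cytoplasmic p65 intensity ratio per well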); conditions: HUVEC TNFa-induced p65 nuclear translocation; cell count: measured here: nuclei count (cytotoxicity indicator), at 2.08 µM unless noted; inhibition: at 2 µM, stronger effect = higher value unless noted
[2] = reduction of polyQ htt aggregates in cells – imaging, exon1htt(103Q)mCFP cells, high-content imaging, primary screen (AID 483;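 active means visual image review flags a hit and inhibition of aggregation exceeds 20%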;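 further: compound exposure lasted 3 days before fixation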;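 on nuclei count: percent of the per-plate median nuclei count of sample wells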); conditions: exon1htt(103Q)mCFP cell line, aggregate imaging, at 2 µM; inhibition of aggregation: stronger effect = higher value; nuclei count: measured here: cell count, toxicity
[3] = endothelial E-selectin expression blockers – imaging, HUVEC, immunofluorescence, MLSMR starter and 10KST1 sets, primary screen (AID 487); conditions: HUVEC TNFalpha-induced E-selectin immunofluorescence imaging, at 2 µM; inhibition: stronger effect = higher value; nuclei count: measured here: cell number, toxicity;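 on inhibition: signal is fraction of cell area covered by stained E-selectin grains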;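 on nuclei count: 100% = median nuclei count of all wells on the same plate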
[4] = target: Voltage-gated potassium channel subunit beta-2 (Rattus norvegicus) (UniProt P62483); assay: inhibitors of rat Kvbeta2 reductase activity – biochemical, NADPH fluorescence, primary screen (AID 622;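 active means fluorescence slope higher than the sample average by over 3 SD, cut at about -0.22 in these data, passing the limit was not always enough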;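 further: slope of raw intensity against log time taken from 70 to 1610 s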); conditions: recombinant KvBeta, 4-cyanobenzaldehyde reduction, at 10 µM, stronger effect = higher value
[5] = target: Voltage-gated potassium channel subunit beta-2 (Rattus norvegicus) (UniProt P62483); assay: enhancers of rat Kvbeta2 NADPH turnover – biochemical, NADPH fluorescence, primary screen (AID 623;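 active means NADPH fluorescence slope more negative than the mean of all samples by about 3 SD, 99.7% confidence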;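 further: fluorescence intensity change per second fitted from 20 to 320 s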); conditions: Recombinant KvBeta, NADPH fluorescence decrease slope, 10 min; at 10 µM; stronger effect = lower value
[6] = target: Muscarinic acetylcholine receptor M4 (Homo sapiens) (UniProt P08173); assay: M4-linked GIRK flux change, two-sided – cell-based, HEK293 M4/GIRK, thallium flux, BTC-AM, M4 allosteric agonist project, primary screen (AID 625;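 active means fluorescence slope after compound addition differing from the mean of all tested samples at 99.7% confidence, mostly higher but some lower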;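 further: thallium influx through GIRK channels coupled to M4 in HEK293 cells with BTC-AM dye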); conditions: at 10 µM, actives lie on both sides
[7] = blockers of RIG-like receptor reporter activation – cell-based, Sendai virus stimulus, luciferase, 10K MLSCN set, TLR/RLR signaling modifier project, primary screen (AID 602276;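 active means inhibition at or above 50% at 10 µM; inactive means inhibition below 50%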;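 further: firefly luciferase from ISG56 promoter only with Renilla not read in this screen; 0% = Sendai virus plus DMSO and 100% = medium plus DMSO without virus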); conditions: HEK293 RL24 IRF3 luciferase reporter, at 10 µM, stronger effect = higher value
[8] = TLR3 IRF3 reporter activation blockers – cell-based, poly I:C stimulus, luciferase, 10K MLSCN set, primary screen (AID 602277;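 active means inhibition of the reporter signal at or above 50%; inactive means inhibition below 50%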); conditions: HEK293-TLR3 RL24 IRF3 luciferase reporter, at 10 µM, stronger effect = higher value
[9] = target: Alpha-2C adrenergic receptor (Homo sapiens) (UniProt P18825); assay: compounds altering alpha2C-coupled GIRK flux – cell-based, HEK293 alpha2C/GIRK1/2, thallium flux, primary screen (AID 624;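 active means fluorescence slope after compound addition differing from the mean of all screened samples at 99.7% confidence, in either direction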;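 further: slope of fluorescence ratio to pre-addition baseline per second over 15 to 24 s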); conditions: thallium flux BTC fluorescence, at 10 µM, actives lie on both sides
[10] = inhibitors of larval lipid processing in zebrafish, primary screen, whole organism, PED6 fluorescence, gall bladder and intestine (AID 686;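 active means a full or partial loss of lipid-probe fluorescence in the fish gall bladder, intestine or both, judged by eye; inactive means no fluorescence loss, or compound toxic to the fish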;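 further: larvae 5 to 7 days old with five fish per well; signal comes from phospholipase A2 cleavage of quenched PED6 carried via bile; overnight exposure to compound and PED6 before scoring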); conditions: Zebrafish larvae PED6 lipid processing, fluorescence scoring

Alpha-2C adrenergic receptor (Homo sapiens), sequence (P18825 whole entry, looked up): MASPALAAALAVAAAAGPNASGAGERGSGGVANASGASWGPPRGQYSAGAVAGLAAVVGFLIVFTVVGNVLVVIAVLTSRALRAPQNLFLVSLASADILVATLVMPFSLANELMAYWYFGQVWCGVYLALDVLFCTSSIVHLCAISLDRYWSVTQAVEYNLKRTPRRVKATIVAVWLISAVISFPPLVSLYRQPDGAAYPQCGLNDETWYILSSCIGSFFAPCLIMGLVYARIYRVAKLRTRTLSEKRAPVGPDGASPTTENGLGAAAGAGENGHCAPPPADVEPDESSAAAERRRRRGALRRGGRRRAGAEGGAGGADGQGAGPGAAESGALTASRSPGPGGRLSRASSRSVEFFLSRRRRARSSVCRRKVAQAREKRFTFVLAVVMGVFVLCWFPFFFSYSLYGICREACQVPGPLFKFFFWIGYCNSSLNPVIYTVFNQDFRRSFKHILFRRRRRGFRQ
Muscarinic acetylcholine receptor M4 (Homo sapiens), sequence (P08173 whole entry, looked up): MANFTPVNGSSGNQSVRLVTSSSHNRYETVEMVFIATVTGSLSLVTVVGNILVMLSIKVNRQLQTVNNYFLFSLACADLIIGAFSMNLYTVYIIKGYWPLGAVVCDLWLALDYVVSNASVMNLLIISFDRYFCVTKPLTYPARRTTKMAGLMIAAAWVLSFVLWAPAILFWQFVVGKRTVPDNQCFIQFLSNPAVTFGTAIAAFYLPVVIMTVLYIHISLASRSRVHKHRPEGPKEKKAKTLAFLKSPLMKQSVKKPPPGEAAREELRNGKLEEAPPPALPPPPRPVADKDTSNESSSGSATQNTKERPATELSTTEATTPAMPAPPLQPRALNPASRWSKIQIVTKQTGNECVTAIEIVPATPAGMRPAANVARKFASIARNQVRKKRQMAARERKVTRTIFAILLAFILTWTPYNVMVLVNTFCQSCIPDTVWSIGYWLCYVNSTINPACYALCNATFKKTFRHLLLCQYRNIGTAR
Voltage-gated potassium channel subunit beta-2 (Rattus norvegicus), sequence (P62483 whole entry, looked up): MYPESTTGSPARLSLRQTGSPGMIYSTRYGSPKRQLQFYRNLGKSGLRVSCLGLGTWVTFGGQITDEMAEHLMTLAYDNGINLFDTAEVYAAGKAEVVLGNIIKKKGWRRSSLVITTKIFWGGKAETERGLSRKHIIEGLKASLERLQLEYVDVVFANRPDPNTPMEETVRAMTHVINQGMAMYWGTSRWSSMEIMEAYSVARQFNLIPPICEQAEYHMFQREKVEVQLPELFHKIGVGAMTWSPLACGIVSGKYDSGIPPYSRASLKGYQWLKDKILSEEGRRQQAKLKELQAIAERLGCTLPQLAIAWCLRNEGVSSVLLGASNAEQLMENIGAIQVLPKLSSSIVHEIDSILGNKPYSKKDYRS

SMILES | cell count [1] | inhibition [1] | inhibition of aggregation [2] | nuclei count [2] [%] | inhibition [3] | nuclei count [3] [%] | fluorescence slope [4] | NADPH fluorescence slope [5] | fluorescence slope [6] | inhibition [7] | inhibition [8] | slope [9] | outcome [10]
O=C(Cc1ccccc1)OC(COCc1ccccc1)CN1CCOCC1 (stereo not given) | 314 | -7.8% (inactive) | -19.1% (inactive) | 77.8 | -56.9% (inactive) | 117 | -0.37 (inactive) | 2.9e-05 (inactive) | 0.00718 (inactive) | 2.92% (inactive) | 10.1% (inactive) | – | –
OC(CNC1CCCCC1)c1ccccc1 (stereo not given) | 317 | -2.5% (inactive) | 17.9% (inactive) | 107 | -91.2% (inactive) | 105 | -0.399 (inactive) | -4.1e-05 (inactive) | – | 10.6% (inactive) | 22.6% (inactive) | 0.00434 (inactive) | inactive
Cc1cccc(N2CCc3c2nc2ccccc2c3N)c1 | 731 | -6.5% (inactive) | -7.8% (inactive) | 98 | -54.5% (inactive) | 112 | -0.113 (active) | -9.7e-06 (inactive) | – | 15.5% (inactive) | 31.6% (inactive) | 0.00452 (inactive) | –
COC(=O)c1ccccc1-n1c(C)nc2ccccc2c1=O | 328 | -4.4% (inactive) | -24.8% (inactive) | 103 | -140% (inactive) | 115 | -0.605 (inactive) | 4.4e-06 (inactive) | 0.00587 (inactive) | -2.94% (inactive) | -2.38% (inactive) | – | –
Cc1ccc(CS(=O)(=O)CCC(=O)N2CCC3(CC2)OCCO3)cc1 | 463 | 6% (inactive) | -8.2% (inactive) | 111 | -31.5% (inactive) | 109 | -0.573 (inactive) | -6.6e-05 (inactive) | 0.00375 (inactive) | 13.7% (inactive) | 16.9% (inactive) | – | –
Cc1cccc(-n2c(-c3ccco3)nc3ccccc3c2=O)n1 | 344 | -2.8% (inactive) | 3.4% (inactive) | 97.9 | 20.8% (inactive) | 83.8 | -0.368 (inactive) | 7.6e-06 (inactive) | 0.00556 (inactive) | -11.4% (inactive) | -10.7% (inactive) | – | –
CCOC(=O)C(O)(c1ccc(N(CC)C(=O)OC)cc1)C(F)(F)F (stereo not given) | 614 | -6.1% (inactive) | -9.5% (inactive) | 91.2 | -140% (inactive) | 111 | -0.425 (inactive) | -0.000455 (inactive) | 0.00401 (inactive) | 13.7% (inactive) | 13.7% (inactive) | – | –
CN1CCN(c2nc3ccccc3c(=O)n2-c2ccccc2)CC1 | 568 | -2.3% (inactive) | -4.9% (inactive) | 70.3 | -3.5% (inactive) | 102 | -0.57 (inactive) | -2.8e-05 (inactive) | – | 845% [above what the read-out allows, likely interference] (active) | 50.1% (active) | 0.00748 (inactive) | –
Cc1[nH]c2c(Cl)cccc2c1CCN | 517 | 3.9% (inactive) | 1.5% (inactive) | 86.5 | -19.9% (inactive) | 110 | -0.427 (inactive) | -1.2e-05 (inactive) | 0.0063 (inactive) | 13% (inactive) | 18.6% (inactive) | – | –
CP(C)(=O)CCC(=O)O | 347 | -7.5% (inactive) | -5.3% (inactive) | 99.6 | -100% (inactive) | 118 | -0.434 (inactive) | -0.000166 (inactive) | – | 2.85% (inactive) | 10.1% (inactive) | 0.00678 (inactive) | –
Cc1oc2ccc(OC(=O)N(C)C)cc2c1C(=O)OC(C)C | 450 | 0.8% (inactive) | 1.1% (inactive) | 99.7 | -78.3% (inactive) | 155 | -0.606 (inactive) | -3.3e-05 (inactive) | – | 9.46% (inactive) | -11.8% (inactive) | 0.00801 (inactive) | –
O=C1C2CCCN2C(c2ccc(Cl)c(Cl)c2)N1c1ccccn1 (stereo not given) | 499 | -2.1% (inactive) | 0.2% (inactive) | 98.4 | 17.4% (inactive) | 101 | -0.552 (inactive) | -4e-05 (inactive) | 0.00578 (inactive) | 17.8% (inactive) | 12.7% (inactive) | – | –
Cc1ccc(S(=O)(=O)Cc2ccc(C(=O)N3CCC4(CC3)OCCO4)o2)cc1 | 602 | -6.9% (inactive) | 16.1% (inactive) | 113 | -17.6% (inactive) | 102 | -0.432 (inactive) | -0.000506 (inactive) | 0.00517 (inactive) | -7.38% (inactive) | -9.45% (inactive) | – | –
Cc1cc(NC(=O)COC(=O)c2c(C)nn(Cc3ccccc3)c2Cl)no1 | 346 | 7.3% (inactive) | -4.8% (inactive) | 90.6 | -68.8% (inactive) | 109 | -0.377 (inactive) | -0.000127 (inactive) | 0.00868 (inactive) | 3.25% (inactive) | 12.9% (inactive) | – | –
